± gives the standard deviation. Whole data set: some 6,200 sequences, median “pre-steady-state target cleavage rate” near 0.29, cut for the highest 2% near 2. For the sample, the highest values were picked, then their nearest neighbours and some sequences at random.
Each sequence was assayed on MIWI (PIWIL1) piRISC loaded with piRNA #1 (30 nt) (assay: pre-steady-state target cleavage rate (min^-1); MIWI and MILI are mouse PIWI proteins and EfPiwi is from a freshwater sponge; tags in brackets are library labels; higher = faster piRNA-guided slicing of the target). Settings: guide: piRNA #1 5'p-UGAGGUAGUAGGUUGUAUAGUAUCCAGAGG; auxiliary factor: 500 nM mouse GTSF1.
Method in brief: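 Three pooled Cleave-'n-Seq trials supplied the data, with k3 capped at 0.0001 min^-1. In each, […] transcribed, DNA-blocked target RNA library and 1 nM active affinity-purified piRISC with one synthetic guide reacted in HEPES–potassium acetate buffer at 33 °C for 0–8 or 0–960 min, with or without 500 nM GTSF1 partner protein. Uncleaved targets were sequenced and normalised to depth and to weakly complementary targets. A burst-and-steady-state fit provided the pre-steady-state cleavage rate.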
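Also: 1 nM active piRISC with 0.1 nM target library at 33 °C single turnover.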

Sequence | pre-steady-state target cleavage rate
GCUCUGGUUACUUUACAACCUACUACCUCA | 1.7 ± 0.089
CCUCUGCAUUCUAUACAACCUACUACCUCA | 2.13 ± 0.13
GCUCUGGAUACAUAUACAACCUACUACCUCA | 1.54 ± 0.083
GGAGACCAUACUAUACAACCUACUACCAUCA | 1.35 ± 0.087
CCUCUGGAUACUAAACAACCUACUACCUCA | 1.86 ± 0.12
CCUCUCGAUACUAUACAACCUACUACCUGA | 0.985 ± 0.087
GGAGACCUAACUAUACUACCUUCUACCUCA | 0.00903 ± 0.0034
CCUCUCGAUACUUUACAACCUACUACCUCA | 2.13 ± 0.14
GGUCUGGAUACUAUACAACUUACUACCUCA | 0.481 ± 0.028
GGAGACCUAUGAUAACAACCUACAUGGAGA [g8:g16:cont:t1A] | < 0.0001
GGAGACGAUACUAUACAACCUACUACCGUCA | 0.443 ± 0.065
CCUGUGGUUACUAUACAACCUACUACCUCA | 1.17 ± 0.058
GGAGACGAUACAAUUCAACCUACUACCUCA | 0.664 ± 0.073
GGAGACGAUAGUAUACUACCUACUACCUCA | 0.67 ± 0.071
GCACUGGUUACUAUACAACCUACUACCUCA | 1.84 ± 0.11
CCUCUGGAUACUAUACAGACCUACUACCUCA | 0.0114 ± 0.0052
GCUCACCAUACUAUACAACCUACUACCUCA | 1.87 ± 0.13
GGACUGGAUACUAUACAACCUCCUACCUCA | 0.801 ± 0.052
CCUCUCGAUACUAUACAACCUACUACCUCA | 2.01 ± 0.12
GGAGACGAUACUAUACAACCUAGAUCCUCA | 0.113 ± 0.015
CCUCAGGAUACUAUACAACCUACUACCUCA | 1.98 ± 0.12
GGACUGGAAACUUUACAACCUACUACCUCA | 0.689 ± 0.076
GCUGCUGGAUACUAUACAACCUACUACCUCA | 2.01 ± 0.14
GCUCUGGUUACUAUACAACCUACUACCACA | 2.3 ± 0.24
GCUCUGGAUACUACACAACCUACUACCUCA | 1.89 ± 0.095

Sequence | pre-steady-state target cleavage rate
GGACUGGAUACUAUACAACCUACGUACCUCA | 0.656 ± 0.089
GGUCUGGAAACUAUACAACCAACUACCUCA | 0.138 ± 0.015
CCUCUGAGAUACUAUACAACCUACUACCUCA | 0.572 ± 0.056
GCUCUGGAUAUUAUACAACCUACUACCUCA | 2.06 ± 0.11
GGUCUGGUUACUAUACAACCUACUACCACA | 0.747 ± 0.068
GGAGACGAUACUAUACAACCUACUACCUCG [g2:g24:cont:t1G] | 1.1 ± 0.063
GGAGACCUAUGUAUACAUCCUAGUACCUCA | 0.00528 ± 0.0014
GGAGACCUUACUAUUCAACCUAGUACCUCA | 0.395 ± 0.04
GGAGACCUAUGAUAAGUACCUACUACCUCA | < 0.0001
GGAGAGGAUACUAUUCAACCUACUACCUCA | 1.23 ± 0.062
GGACUGGAUACUAUACUACCUACAACCUCA | 0.39 ± 0.057
GCAGUGGAUACUAUACAACCUACUACCUCA | 1.85 ± 0.095
CCUCUGGAUACUAUACAACCACUACCUCA | 0.033 ± 0.0096
GGUCUGCUUACUAUACAACCUACUACCUCA | 1.74 ± 0.12
GGAGACCAUUCUUUACAACCUACUACCUCA | 0.387 ± 0.059
GGAGACCUAUCUAUACAACCUACUACCUUA | 0.905 ± 0.069
GGACUGGAUACUAUACAACGUACUACCUGA | 0.377 ± 0.047
GGAGAGGAUACUAUACAACCUACCUACCUCA | 1.05 ± 0.059
GCUACUGGAUACUAUACAACCUACUACCUCA | 2.14 ± 0.13
GCUCCUGGAUACUAUACAACCUACUACCUCA | 2.13 ± 0.11
GGACUGGAUACUAUACAACCUACUACCUCC [g2:g27:cont:t1C] | 1.42 ± 0.088
CCUCUGGAUACUAUACAACCUAACUACCUCA | 0.0333 ± 0.0068
GGAGAGGAUACUAUAGCAACCUACUACCUCA | 0.61 ± 0.07
GCUCAGGAUACUAUACAACCUACUACCACA | 1.75 ± 0.1
GGAGACGAAACUAUACAAGCUACUACCUCA | 0.872 ± 0.057

Sequence | pre-steady-state target cleavage rate
GGAGACCAUACUAUUCAACCUACUACCUGA | 0.64 ± 0.075
GCUCUGCAUUCUAUACAACCUACUACCUCA | 1.65 ± 0.11
GGUCUGGAUAUUAUACAACCUACUACCUCA | 1.98 ± 0.12
GGAGUGCAUACUAUACAACCUACUACGUCA | 0.629 ± 0.053
GCUGUGGUUACUAUACAACCUACUACCUCA | 2 ± 0.13
GGUCUGCAUACUAUUCAACCUACUACCUCA | 1.65 ± 0.12
GGAGACCUAUCUAUACAACCUACUACACUCA | 0.634 ± 0.061
GGAGACCUAUGAUAUGUACCUACUAACUCA | < 0.0001
GGUCUAGAUACUAUACAACCUACUACCUCA | 1.81 ± 0.11
GCUCUGGAUACUAUACAACCUACUAACCUCA | 1.71 ± 0.11
CCUCUCCAUACUAUACAACCUACUACCUCA | 2.04 ± 0.12
GGAGACCUUACUAUACAACCUACUACCUGA | 0.777 ± 0.077
CCUCUGGAUAUAUACAACCUACUACCUCA | 1.9 ± 0.12
GCUCUGGAUACUAUACAACCUACUAUCCUCA | 1.51 ± 0.11
GCUCUGGAUACUAUUCAACCUACAACCUCA | 1.3 ± 0.099
GCUCUGGGAUACUAUACAACCUACUACCUCA | 1.89 ± 0.096
GCUCUGGUUACUAUACAACCUACUACCUCA | 2.1 ± 0.12
GGACUGGAUACUAUACAAGGUACUACCUCA | 0.331 ± 0.036
GGUCUGGAUACUAUGCAACCUACUACCUCA | 1.73 ± 0.12
CCUCUGGAUACUAUCCAACCUACUACCUCA | 2.1 ± 0.14
GGAGACCAUACUAAACAACCUACUUCCUCA | 0.195 ± 0.024
GAUCUGGAUACUAUACAACCUACUACCUCA | 1.91 ± 0.097
GGUCUGGAUACUAUACAACCUUACUACCUCA | 0.00317 ± 0.0022
GGAGUGGAGACUAUACAACCUACUACCUCA | 1.65 ± 0.099

From the supplement of paper PMC10338343
